Compound activity from PubChem BioAssay.
LANA-H2B inh: blocks KSHV LANA binding to histone H2A/H2B; Q9QR71; cell-free LANA-H2A/H2B peptide, fluorescence polarization; inhibition, % (concentration not given with the values); 320,000 compounds, 0.6% hits; in the data active = inhibition mostly above about 10%, no sharp cut-off; inactive = mostly below about 6.7%
Keap1 Nrf2 FP: Keap1-Nrf2 (human) interaction inhibition; Keap1 Kelch-Nrf2 peptide fluorescence polarization, 1536-well; 340,000 compounds, 0.15% hits; inhibition, % at 9.4 µM; AID 504523; Q14145; in the data active = inhibition above about 12%; inconclusive = no clear call, values can overlap the other calls; inactive = below about 7.3%;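 note: human Keap1 Kelch domain with fluorescein labeled Nrf2 9mer peptide probe; 0% = neutral control wells and 100% = peptide positive control; higher means more block of Keap1 binding to Nrf2 peptide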
RTF Ca sens act: increases calcium sensitivity of human cardiac regulated thin filaments | activation, % at 7.2 µM | AID 493008 | P19429+P45379 | IANBD-labeled TnC RTF fluorescence at EC20 calcium; 0% EC20 calcium, 100% full calcium | 340,000 compounds, 0.24% hits;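 active = activation above the mean over all tested compounds plus 3 SD, cut at about 30% in these data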;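 note: rise in fluorescence read as greater calcium sensitivity of cardiac thin filaments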
E coli Lon inh: E. coli protease La inhibition; P0A9M0; purified E. coli Lon protease, fluorescence polarization; inhibition, % at 7.94 µM; 360,000 compounds, 0.42% hits; AID 602123; in the data active = inhibition above about 13%, passing the limit was not always enough;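 note: 0% = enzyme with probe and DMSO and 100% = no enzyme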
Target sequence (P0A9M0 whole entry, looked up): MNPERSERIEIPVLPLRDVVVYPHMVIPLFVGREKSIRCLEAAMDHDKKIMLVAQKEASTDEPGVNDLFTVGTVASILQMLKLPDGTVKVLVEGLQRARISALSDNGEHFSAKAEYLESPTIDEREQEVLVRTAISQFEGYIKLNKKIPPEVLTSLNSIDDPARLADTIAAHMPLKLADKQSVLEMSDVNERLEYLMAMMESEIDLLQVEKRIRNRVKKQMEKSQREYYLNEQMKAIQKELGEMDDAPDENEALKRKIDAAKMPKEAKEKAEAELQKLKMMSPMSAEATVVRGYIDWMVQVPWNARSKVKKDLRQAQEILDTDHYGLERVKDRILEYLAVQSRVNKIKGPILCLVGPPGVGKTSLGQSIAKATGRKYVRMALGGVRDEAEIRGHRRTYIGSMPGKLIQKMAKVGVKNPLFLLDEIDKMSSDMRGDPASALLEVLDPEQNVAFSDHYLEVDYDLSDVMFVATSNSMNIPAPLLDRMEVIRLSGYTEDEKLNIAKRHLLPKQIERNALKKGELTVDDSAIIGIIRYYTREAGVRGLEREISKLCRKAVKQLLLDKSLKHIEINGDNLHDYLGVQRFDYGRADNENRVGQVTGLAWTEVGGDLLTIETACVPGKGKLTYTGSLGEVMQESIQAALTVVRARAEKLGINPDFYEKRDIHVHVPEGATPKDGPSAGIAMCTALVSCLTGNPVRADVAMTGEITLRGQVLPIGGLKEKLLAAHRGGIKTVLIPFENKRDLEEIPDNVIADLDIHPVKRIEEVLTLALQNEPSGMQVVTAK
RTF Ca sens inh: cardiac RTF calcium desensitization. P19429+P45379. IANBD-labeled cardiac RTF, Ca2+ fluorescence. inhibition, % at 7.15 µM. 340,000 compounds, 0.12% hits;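 active = inhibition above the mean inhibition of all tested compounds plus 3 SD, cut at about 17% in these data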;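 note: assay run at fixed EC70 calcium of 1.6 mM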
C-LANA FP: KSHV C-LANA DNA binding inhibition. MBP-C-LANA/FAM-LBS DNA binding, fluorescence polarization. inhibition, % at 9 µM. 340,000 compounds, 0.078% hits;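 active = highest replicate inhibition at or above 60% at 9 µM, even if other replicates fall short; inactive = all replicates below 60% inhibition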;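 note: 0% = neutral control wells and 100% = 4 µM acridine orange control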
* marks the source's active call; other numbers are inactive results; i = inactive; ? = inconclusive; . = no result shown; + = active, no number; ! = not confirmed by another sample. Hits are enriched below; roughly 1.3% of the tested compounds scored in any of these assays.

SMILES	LANA-H2B inh	Keap1 Nrf2 FP	RTF Ca sens act	E coli Lon inh	RTF Ca sens inh	C-LANA FP
Cc1ccc(C2(c3ccccc3)NC(=O)N(CC(=O)NC3(C#N)CCCC3)C2=O)cc1C (stereo unspecified)	+	-6	-5	5	-7	0
COc1ccc(OC)c(-c2c3cc(O)c(=O)cc-3oc3cc(O)c(O)cc23)c1	.	+	+	+	i	167*
O=C(O)c1cc(S(=O)(=O)O)ccc1O	-2	0	-4	4	-11	6
CCOC(=O)CSc1nc(N2CCOCC2)c2c(c1C#N)CC(C)(C)N(C)C2	15*	0	0	4	-2	1
O=C(/C=C/[C@H]1O[C@@H](n2cnc3c(NC(=O)c4ccccc4)ncnc32)[C@H](O)[C@@H]1O)NCC1CCCO1 (stereo partly specified)	.	.	.	-3	.	.
Cc1ccc(N(CC(N)=O)C2SC(=O)NC2=O)cc1 (stereo unspecified)	22*	-2	-2	7	11	1
CCCCC1=CC2=C(c3ccco3)C(=O)C(C)(OC(=O)c3ccc(OC)cc3)C(=O)C2=CN1Cc1ccc2c(c1)OCO2 (stereo unspecified)	-1	-7	14	-7	-17	0
O=C(N/N=C/c1cccs1)c1cc(-c2cccc3ccccc23)n[nH]1	17*	-1	-4	-1	-17	0
COCCn1c(SCC(=O)N2CCc3ccccc32)nc2c(c1=O)SC(C)C2 (stereo unspecified)	8.1*	-6	5	-5	-8	0
O=C(NC(c1ccc(F)cc1)c1ccc2ccccc2n1)C1CCN(CCOc2ccc(F)cc2)CC1 (stereo unspecified)	.	.	.	-4	.	.
CC1(C)S[C@@H]2[C@H](NC(=O)C(C(=O)O)c3ccccc3)C(=O)N2[C@H]1C(=O)O (stereo partly specified)	27*	-3	0	-4	4	1
COc1ccc2c(=O)cc(-c3ccncc3)oc2c1OC	.	0	-1	-11	7	-1
Cn1cnnc1SCC(=O)Nc1ccccc1	1	-5	2	-8	-5	-1
N#C/C(=C/c1ccc(N2CCOCC2)o1)C(=O)NC1CCCCC1	-29	-120	50*	-430	-66	-31
Cc1ccc(-c2nnc(Nc3ccc(OCC(N)=O)cc3)c3ccccc23)cc1S(N)(=O)=O	-6	0	-2	-2	2	-2
CC1=CC(=O)c2c(O)ccc(O)c2C1=O	17*	.	.	.	.	.
CN(C)c1ccc(/C=N/NC(=O)CNC(=O)c2ccc3c(c2)OCCO3)cc1	25*	-4	-2	-3	8	-2
Cc1ccc(C(=O)OCC(=O)Nc2cc(C(C)(C)C)no2)c(C)c1	12*	-2	2	-8	-7	0
CC(=O)[C@@]1(O)CC[C@H]2[C@@H]3C[C@H](C)C4=CC(=O)C=C[C@]4(C)[C@@]3(F)[C@@H](O)C[C@@]21C	18*!	0	-3	-7	-9	1
CC(C)(C)NC(=O)NC(=O)CN1CCc2ccccc21	-5	1	0	-10	-4	1
CCCCn1c(N)c(N(CCC(C)C)C(=O)c2ccc3ccccc3c2)c(=O)[nH]c1=O	32*	-1	-7	-7	3	1
CCC(=O)c1cn(CC(=O)Nc2ccc(F)cc2)c2ccccc12	.	.	.	-4	.	.
CCN(CC)c1ccc(/C=C2\C(=N)N3N=C(CC(=O)N4CCOCC4)SC3=NC2=O)cc1	-2	-40	38*	i	-25	9
COc1cc(C=NCC2OCCc3ccccc32)cc(OC)c1 (stereo unspecified)	18*	4	-3	-3	7	1
O=C(Nc1nc2ccccc2s1)c1cccc(S(=O)(=O)N2CCc3ccccc32)c1	1	2	4	-12	-2	2
SMILES	LANA-H2B inh	Keap1 Nrf2 FP	RTF Ca sens act	E coli Lon inh	RTF Ca sens inh	C-LANA FP
CCN(CC)c1ccc(S(=O)(=O)N2CCOCC2)cc1NC(=O)CN1CCc2ccccc2C1	33*	-5	-7	8	0	1
CCCCn1c(N)c(N(CCC(C)C)C(=O)COC(=O)/C=C/c2ccc(F)cc2)c(=O)[nH]c1=O	-1	-6	-6	-6	5	0
O=[N+]([O-])c1ccc(Sc2cccc[n+]2[O-])c2nonc12	.	20*	6	-34	-6	19
CC1(C(=O)NCc2ccc3c(c2)OCO3)CCN1C(=O)CCc1ccc(Cl)cc1Cl (stereo unspecified)	.	.	.	3	.	.
O=C(CCN1CCCO1)N1CCCC(N2CCN(c3ccccc3F)CC2)C1 (stereo unspecified)	-1	-5	1	1	-2	0
Cn1c(=O)c(=O)n(C)c2cc(S(=O)(=O)N3CCC(Cc4ccccc4)CC3)ccc21	13*	-5	-2	-7	-6	-1
Cc1ccc(OCC(=O)O)c(-n2nc3ccccc3n2)c1	-2	-1	-1	-4	4	0
CCN(CC)c1ccc(NC2CC(=O)N(CCc3ccc(OC)cc3)C2=O)cc1 (stereo unspecified)	-3	-5	-2	-7	-14	4
CCCCCCOc1ccc(/C=C/C(=O)N2CCOCC2)cc1OC	11*	-2	-5	-2	0	0
CC[C@H]1c2[nH]c3ccccc3c2C[C@H]2C(=O)N(c3ccc(F)cc3)C(=O)N21	+	-5	-3	3	-7	-1
CCCCCNCc1ccc(Cl)cc1	2	1	-1	-8	-4	0
COC(=O)C(Cc1ccccc1)NC(=O)c1ccc(NS(=O)(=O)c2ccc3[nH]c(=O)[nH]c3c2)cc1 (stereo unspecified)	29*	-4	4	8	-4	-1
O=C(CNC(=O)c1ccc(Cl)cc1Cl)OCC(=O)N1CCCC1=O	3	.	7	9	-6	.
Cn1cc(CN2CCN(c3ccccc3)CC2)c2ccccc21	13*	-1	-7	-1	4	0
CC1CCCN(C(=O)C2CCCN(S(=O)(=O)c3cccc4nsnc34)C2)C1 (stereo unspecified)	-1	2	1	-9	2	0
O=C(Nc1ccccc1C(=O)O)c1cccc(NS(=O)(=O)c2ccc(Br)cc2)c1	1	3	3	-11	-2	1
CC(NC(=O)CN1CCC(C(N)=O)CC1)c1ccccc1 (stereo unspecified)	1	-8	48*	-7	-3	1
CCCC(=O)Nc1nnc(S(=O)(=O)N(C)Cc2ccco2)s1	-3	-1	-2	4	1	1
N#Cc1ccc(CO/N=C/c2ccccc2)cc1	4	1	3	-2	-4	-1
Cc1ccccc1Nc1cccc2nonc12	-1	-13	3	-48	-7	-4
Cc1ccc(C(=O)N2CCCC(N(C)Cc3ccccc3)C2)s1 (stereo unspecified)	-1	-5	7	-1	-7	-2
CCOc1ccc(NC(=O)/C(C#N)=C\c2ccc(N3CCCC3)c(C)c2)cc1	.	-4	72*	-136	-52	2
CN(C(=O)CSc1nncn1C)C1CCCN(Cc2ccccc2F)C1 (stereo unspecified)	-1	4	-2	-10	-3	0
Cn1ncc(N=Cc2c(O)ccc3ccccc23)c1C(=O)Nc1cccc(Cl)c1	8	8	43*	-3	-8	7
CCC(C(=O)OCC(=O)N1CCN(c2ccc(OC)cc2)CC1)c1ccccc1 (stereo unspecified)	5	-5	4	-5	-6	2
